The structures appear in SMILES notation. Values without a mark were called inactive. Inconclusive results are not listed. Active and inactive are the calls of the source. Unless noted, calls come from the whole dose curve; as a rule, active = well fitted curve in the direction sought with a large enough effect in the repeat runs; inconclusive = weak or mixed curves; inactive = no such curve, though single readings can be large; an effect the other way counts as inactive or inconclusive.

Assay [1] addresses Acetylcholinesterase (Homo sapiens) (UniProt P22303). As to the kind of experiment: Acetylcholinesterase (AChE) small molecule antagonists: enzyme-based qHTS assay (AID 1347397; calls by dose curve; note: nearly all actives have a fitted effect of over 55% in size). Conditions: Potency: AChE enzyme activity inhibition. Summed up: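 Colorimetric DTNB readout of acetylthiocholine hydrolysis, 10 min at room temperature, after 30 min room-temperature exposure of 50 mU/mL recombinant human enzyme to compound; DMSO vehicle control.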

The target is the same in assay [2]. As to the kind of experiment: Acetylcholinesterase (AChE) small molecule antagonists: fluorescence cell-based qHTS assay (AID 1347398; calls by dose curve; note: nearly all actives have a fitted effect of over 50% in size). The note with it: Potency: AChE activity. Summed up:
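Cellular AChE activity read as thiocholine from acetylthiocholine hydrolysis, detected by Thiolite Green fluorescence at 490/520 nm after 40 min at room temperature. Compounds were pre-incubated 30 min at 37 C on adherent SH-SY5Y cells.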
A general note: qHTS replaces the single test concentration by a dilution series.

For assay [3] the target is unchanged. In words: Acetylcholinesterase (AChE) small molecule antagonists: enzyme-based qHTS assay with human liver microsomes (AID 1347399; calls by dose curve; note: nearly all actives have a fitted effect of over 60% in size). The note with it: Potency: qHTS inhibition. In short, it runs like this: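 Recombinant human AChE (50 mU/mL in the enzyme mix) and human liver microsomes (0.25 mg/mL final) were preincubated with compound and NADPH (0.25 mg/mL final) for 30 min at 37 C. Acetylthiocholine/DTNB was then added; thiocholine was read colorimetrically after 10 min at room temperature.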

Assay [4] has as its target Cytochrome P450 2D6 (Homo sapiens) (UniProt P10635). As to the kind of experiment: Cytochrome P450 Family 2 Subfamily D Member 6 (CYP2D6) small molecule antagonists: luciferase reporter qHTS assay (AID 1671196). For activity change, negative = inhibition: series mostly up to about 120 µM. Note: nearly all actives have a fitted effect of over 50% in size. Note: potency is the fitted concentration of half-maximal effect. Summed up:
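Chemicals tested for interference with CYP2D6 activity; proluciferin substrate, NADPH regeneration, 1 h at room temperature, luminescent detection.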
(In a reporter assay the amount or activity of a reporter protein is the signal.)

Assay [5] has as its target Cytochrome P450 2C9 (Homo sapiens) (UniProt P11712). In words: Cytochrome P450 Family 2 Subfamily C Member 9 (CYP2C9) small molecule antagonists: luciferase reporter qHTS assay (AID 1671198). For activity change, negative = inhibition: series mostly up to about 120 µM. Note: nearly all actives have a fitted effect of over 50% in size. Note: potency is the fitted concentration of half-maximal effect. In short, it runs like this: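 Enzyme-substrate mix preincubated with compound 10 min at room temperature; reaction started with NADPH regeneration solution, 1 h 37C. Luminescent luciferin product read after 20 min detection reagent.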

For assay [6], the target named is Cytochrome P450 1A2 (Homo sapiens) (UniProt P05177). As to the kind of experiment: Cytochrome P450 Family 1 Subfamily A Member 2 (CYP1A2) small molecule antagonists: luciferase reporter qHTS assay (AID 1671199). For activity change, negative = inhibition: series mostly up to about 120 µM. Note: nearly all actives have a fitted effect of over 50% in size. Note: potency is the fitted concentration of half-maximal effect. In short, it runs like this:
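Read-out is luminescence from luciferin detection reagent (20 min) proportional to CYP1A2 activity; compounds in DMSO preincubated 10 min with enzyme and proluciferin substrate, then NADPH regeneration solution, 1 h, room temperature.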

The target in assay [7] is Voltage-gated inwardly rectifying potassium channel KCNH2 (Homo sapiens) (UniProt Q12809). In words: Human Ether-a-go-go-Related Gene (hERG) channel small molecule antagonists: fluorescence cell-based qHTS assay (AID 1671200).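 For activity change, negative = inhibition: hERG-expressing U2OS cells given a thallium stimulus after FluxOR II dye loading; series mostly up to about 77 µM.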 Note: nearly all actives have a fitted effect of over 50% in size. Note: potency is the fitted concentration of half-maximal effect. Summed up:
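Thallium served as the potassium surrogate; its influx into dye-loaded U2OS cells carrying the channel was measured by fluorescence over 2 min.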

The target in assay [8] is Cytochrome P450 3A4 (Homo sapiens) (UniProt P08684). As to the kind of experiment: Cytochrome P450 Family 3 Subfamily A Member 4 (CYP3A4) small molecule antagonists: luciferase reporter qHTS assay (AID 1671201). For activity change, negative = inhibition: series mostly up to about 120 µM. Note: nearly all actives have a fitted effect of over 50% in size. Note: potency is the fitted concentration of half-maximal effect. Summed up:
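Relative luminescence units after 20 min with luciferin detection reagent served as read-out. Beforehand, CYP3A4 turned over a proluciferin substrate for 1 h at room temperature with NADPH regeneration, following 10 min compound preincubation.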

Assay [9] concerns the target Cytochrome P450 2C19 (Homo sapiens) (UniProt P33261). In words: Cytochrome P450 Family 2 Subfamily C Member 19 (CYP2C19) small molecule antagonists: luciferase reporter qHTS assay (AID 1671197). For activity change, negative = inhibition: series mostly up to about 120 µM. Note: nearly all actives have a fitted effect of over 65% in size. Note: potency is the fitted concentration of half-maximal effect. In short, it runs like this: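 Luminescent readout of CYP2C19 activity: luciferin product detected 20 min after adding detection reagent. Before that, compound and enzyme-substrate mix preincubated 10 min at room temperature; NADPH-regenerating system started a 1 h, 37C reaction. Ketoconazole as positive control.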
% is set by controls: 0 for no effect and ±100 for the full control effect.

Cytochrome P450 1A2 (Homo sapiens), sequence (P05177 whole entry, looked up): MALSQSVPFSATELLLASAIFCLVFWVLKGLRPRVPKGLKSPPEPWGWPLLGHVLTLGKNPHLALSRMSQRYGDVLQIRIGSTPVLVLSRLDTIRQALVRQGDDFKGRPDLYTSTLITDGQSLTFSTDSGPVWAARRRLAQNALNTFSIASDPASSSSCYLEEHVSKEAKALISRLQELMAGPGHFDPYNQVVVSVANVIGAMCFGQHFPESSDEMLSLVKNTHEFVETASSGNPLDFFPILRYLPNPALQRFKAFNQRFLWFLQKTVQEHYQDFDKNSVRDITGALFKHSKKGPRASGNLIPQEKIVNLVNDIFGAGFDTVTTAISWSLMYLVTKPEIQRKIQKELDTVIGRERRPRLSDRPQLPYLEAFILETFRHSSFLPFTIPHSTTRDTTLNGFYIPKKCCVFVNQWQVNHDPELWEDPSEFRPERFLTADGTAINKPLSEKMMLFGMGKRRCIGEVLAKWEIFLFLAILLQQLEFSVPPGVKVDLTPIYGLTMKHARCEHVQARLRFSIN
Voltage-gated inwardly rectifying potassium channel KCNH2 (Homo sapiens), sequence (Q12809 whole entry, looked up): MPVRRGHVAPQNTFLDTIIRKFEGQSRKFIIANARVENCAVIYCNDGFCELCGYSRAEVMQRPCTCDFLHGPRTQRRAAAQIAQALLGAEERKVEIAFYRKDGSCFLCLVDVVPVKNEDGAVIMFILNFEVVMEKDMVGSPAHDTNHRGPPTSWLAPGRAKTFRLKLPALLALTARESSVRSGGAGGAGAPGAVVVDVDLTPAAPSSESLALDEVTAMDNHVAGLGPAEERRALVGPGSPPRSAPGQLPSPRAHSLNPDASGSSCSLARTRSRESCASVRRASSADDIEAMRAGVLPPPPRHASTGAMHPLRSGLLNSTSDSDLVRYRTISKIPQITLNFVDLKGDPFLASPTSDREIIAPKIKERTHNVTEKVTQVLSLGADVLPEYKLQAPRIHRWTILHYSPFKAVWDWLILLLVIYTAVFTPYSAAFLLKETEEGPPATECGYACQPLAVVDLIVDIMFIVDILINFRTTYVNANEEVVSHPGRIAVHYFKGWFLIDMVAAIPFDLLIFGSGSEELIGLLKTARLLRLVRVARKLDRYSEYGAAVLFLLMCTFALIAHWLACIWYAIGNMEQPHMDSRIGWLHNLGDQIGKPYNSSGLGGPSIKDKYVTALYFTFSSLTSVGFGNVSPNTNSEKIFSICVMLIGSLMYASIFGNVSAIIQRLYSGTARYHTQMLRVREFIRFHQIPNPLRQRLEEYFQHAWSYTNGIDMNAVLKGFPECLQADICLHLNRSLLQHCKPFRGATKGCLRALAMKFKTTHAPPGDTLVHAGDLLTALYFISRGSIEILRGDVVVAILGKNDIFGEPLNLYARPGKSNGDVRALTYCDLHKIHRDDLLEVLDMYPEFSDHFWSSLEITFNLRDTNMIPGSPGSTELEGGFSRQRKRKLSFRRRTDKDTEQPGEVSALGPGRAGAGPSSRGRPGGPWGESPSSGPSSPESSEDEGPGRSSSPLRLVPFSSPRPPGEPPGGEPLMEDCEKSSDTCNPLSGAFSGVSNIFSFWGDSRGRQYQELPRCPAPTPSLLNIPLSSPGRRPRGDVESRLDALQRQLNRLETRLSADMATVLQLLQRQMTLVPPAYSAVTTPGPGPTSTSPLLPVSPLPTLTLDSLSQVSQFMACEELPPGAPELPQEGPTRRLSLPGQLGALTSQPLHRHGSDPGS
Cytochrome P450 2C19 (Homo sapiens), sequence (P33261 whole entry, looked up): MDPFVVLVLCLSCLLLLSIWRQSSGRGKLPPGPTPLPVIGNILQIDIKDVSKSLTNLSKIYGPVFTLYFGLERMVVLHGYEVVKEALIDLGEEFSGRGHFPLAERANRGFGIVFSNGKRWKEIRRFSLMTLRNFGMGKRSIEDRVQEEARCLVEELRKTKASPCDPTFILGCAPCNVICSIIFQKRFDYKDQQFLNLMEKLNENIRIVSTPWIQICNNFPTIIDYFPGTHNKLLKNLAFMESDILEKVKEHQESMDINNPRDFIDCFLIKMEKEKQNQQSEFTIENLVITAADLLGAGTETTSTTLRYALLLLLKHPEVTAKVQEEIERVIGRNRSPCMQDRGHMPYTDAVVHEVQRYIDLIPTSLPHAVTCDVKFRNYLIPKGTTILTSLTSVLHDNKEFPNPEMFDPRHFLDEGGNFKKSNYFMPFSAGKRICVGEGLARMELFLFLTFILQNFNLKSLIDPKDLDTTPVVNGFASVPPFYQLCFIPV
Cytochrome P450 2D6 (Homo sapiens), sequence (P10635 whole entry, looked up): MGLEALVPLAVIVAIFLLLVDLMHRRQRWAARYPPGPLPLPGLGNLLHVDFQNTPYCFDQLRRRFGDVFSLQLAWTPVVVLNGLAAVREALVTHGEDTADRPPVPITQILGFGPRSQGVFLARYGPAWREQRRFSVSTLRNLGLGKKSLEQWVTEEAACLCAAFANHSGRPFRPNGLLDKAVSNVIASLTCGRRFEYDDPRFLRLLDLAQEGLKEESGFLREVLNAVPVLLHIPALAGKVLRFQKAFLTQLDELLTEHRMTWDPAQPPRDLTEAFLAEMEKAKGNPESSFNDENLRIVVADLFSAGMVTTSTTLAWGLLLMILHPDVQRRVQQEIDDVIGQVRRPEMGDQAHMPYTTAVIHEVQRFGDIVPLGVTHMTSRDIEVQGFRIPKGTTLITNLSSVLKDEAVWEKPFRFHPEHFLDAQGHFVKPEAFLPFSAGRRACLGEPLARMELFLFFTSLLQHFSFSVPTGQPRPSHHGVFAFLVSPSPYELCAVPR
Cytochrome P450 3A4 (Homo sapiens), sequence (P08684 whole entry, looked up): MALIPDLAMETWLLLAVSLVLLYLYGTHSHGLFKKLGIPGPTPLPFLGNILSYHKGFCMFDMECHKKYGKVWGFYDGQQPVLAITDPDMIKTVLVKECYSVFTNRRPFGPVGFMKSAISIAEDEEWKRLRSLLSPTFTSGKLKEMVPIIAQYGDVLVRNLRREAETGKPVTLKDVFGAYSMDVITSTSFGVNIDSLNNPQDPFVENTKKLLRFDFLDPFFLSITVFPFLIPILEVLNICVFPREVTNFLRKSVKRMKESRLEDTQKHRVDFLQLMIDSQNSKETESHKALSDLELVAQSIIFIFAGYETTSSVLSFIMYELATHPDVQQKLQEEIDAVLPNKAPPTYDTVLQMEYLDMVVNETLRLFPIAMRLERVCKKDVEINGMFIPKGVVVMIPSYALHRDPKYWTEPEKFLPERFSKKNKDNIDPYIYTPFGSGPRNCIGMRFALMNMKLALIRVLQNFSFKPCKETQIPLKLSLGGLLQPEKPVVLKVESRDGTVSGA
Acetylcholinesterase (Homo sapiens), sequence (P22303 whole entry, looked up): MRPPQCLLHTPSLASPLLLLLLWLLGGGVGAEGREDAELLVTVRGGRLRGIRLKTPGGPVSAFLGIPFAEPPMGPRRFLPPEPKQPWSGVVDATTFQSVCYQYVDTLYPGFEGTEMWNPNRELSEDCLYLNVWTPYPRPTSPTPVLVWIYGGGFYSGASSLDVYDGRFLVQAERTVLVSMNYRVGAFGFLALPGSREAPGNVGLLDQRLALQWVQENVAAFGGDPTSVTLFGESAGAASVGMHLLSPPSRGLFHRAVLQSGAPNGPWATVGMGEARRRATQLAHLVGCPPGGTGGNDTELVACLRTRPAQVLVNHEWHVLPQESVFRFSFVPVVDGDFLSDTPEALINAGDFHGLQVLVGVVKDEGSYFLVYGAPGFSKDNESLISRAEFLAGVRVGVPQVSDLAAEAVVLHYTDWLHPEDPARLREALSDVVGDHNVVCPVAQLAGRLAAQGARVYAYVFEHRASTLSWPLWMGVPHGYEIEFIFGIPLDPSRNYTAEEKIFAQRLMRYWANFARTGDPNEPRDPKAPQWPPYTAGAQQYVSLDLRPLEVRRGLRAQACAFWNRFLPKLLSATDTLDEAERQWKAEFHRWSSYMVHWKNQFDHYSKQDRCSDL
Cytochrome P450 2C9 (Homo sapiens), sequence (P11712 whole entry, looked up): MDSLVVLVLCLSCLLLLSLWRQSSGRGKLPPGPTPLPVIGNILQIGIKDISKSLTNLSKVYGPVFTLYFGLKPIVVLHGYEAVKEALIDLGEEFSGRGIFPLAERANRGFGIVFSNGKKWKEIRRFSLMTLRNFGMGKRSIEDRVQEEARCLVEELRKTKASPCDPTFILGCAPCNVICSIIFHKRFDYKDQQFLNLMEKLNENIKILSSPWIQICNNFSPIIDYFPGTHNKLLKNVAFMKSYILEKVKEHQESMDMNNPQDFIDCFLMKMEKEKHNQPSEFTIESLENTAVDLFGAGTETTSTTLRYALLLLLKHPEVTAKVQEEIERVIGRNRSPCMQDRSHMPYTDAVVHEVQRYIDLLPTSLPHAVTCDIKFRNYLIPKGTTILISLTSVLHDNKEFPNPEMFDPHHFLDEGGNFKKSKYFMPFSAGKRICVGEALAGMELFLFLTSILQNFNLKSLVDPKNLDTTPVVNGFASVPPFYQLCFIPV

In the case of `O=P(Cl)(Cl)Cl`, the Potency result in [1], in assay [2], in [3], in assay [4], in [5] and in assay [7] was “inactive” throughout. Further, in assay [8], the Potency result was “inactive”. Also, the Potency in assay [6] was 23.9 µM (active).
Regarding `CN1[C@@H]2CC[C@H]1CC(O)C2` (stereo partly drawn), the Potency result in assay [1], in [2], in assay [3], in assay [4], in [5] and in assay [6] was “inactive” each time. For the same compound, the Potency result in [7] and in assay [8] was “inactive” each time.
As for `Cc1cc2c3c(c1)C(c1ccccc1)=N[C@@H](NC(=O)c1ccncc1)C(=O)N3CC2`, the Potency result in [1], in assay [2] and in [3] was “inactive” in each case. The Potency is 39.9 µM (active) in [4], 25.2 µM (active) in assay [9], 31.7 µM (active) in assay [5] and 1.12 µM (active) in [8].
As for `c1ccc2c(c1)cc1ccc3cccc4ccc2c1c34`, the Potency result in [1], in [2], in assay [3], in assay [4], in assay [9] and in [7] was “inactive” in each case. In addition, the Potency entry in assay [8] was “inactive”. Further, the Potency in assay [6] was 0.363 µM (active).
Consider `[O]=[Cr](=[O])([OH])[O][Cr](=[O])(=[O])[OH]`, for which the Potency result in assay [1], in assay [2], in assay [3], in assay [4], in assay [9] and in [6] was “inactive” throughout. Further, the Potency result in assay [7] and in [8] was “inactive” throughout.
For the compound `Cc1nn(-c2cc(NS(C)(=O)=O)c(Cl)cc2Cl)c(=O)n1C(F)F`, the Potency entry in [1], in [2], in [3], in [4], in assay [9] and in [7] was “inactive” in each case. Further, the Potency entry in assay [8] was “inactive”. In addition, in assay [5], the Potency is 39.9 µM (active).
Take `CC(=O)[O][Sn]([c]1ccccc1)([c]1ccccc1)[c]1ccccc1`: the Potency entry in [1], in assay [2] and in [3] was “inactive” each time. Moreover, the Potency in assay [4] was 0.2 µM (active); in assay [9], 5.03 µM (active); in assay [5], 0.894 µM (active); in assay [7] it was 1.1 µM (active); in assay [8] it was 12.6 µM (active).
On to `COC(=O)C(C)N(C(=O)c1ccco1)c1c(C)cccc1C` (stereo not drawn), for which the Potency result in assay [1], in [2], in assay [3], in assay [4], in assay [7] and in assay [8] was “inactive” each time. Moreover, the Potency in assay [9] was 11.2 µM (active); in [5] it was 31.7 µM (active).
As for `CCCCON=O`, the Potency result in [1], in assay [2], in [3], in assay [4], in assay [5] and in assay [6] was “inactive” in each case. The Potency result in [7] and in [8] was “inactive” in each case.
Regarding `CO/N=C(/C1=NOCCO1)c1ccccc1Oc1ncnc(Oc2ccccc2Cl)c1F`, the Potency entry in assay [1], in [2], in assay [3], in assay [4] and in assay [7] was “inactive” throughout. Besides, the Potency in [5] is 11.2 µM (active); in [6] it was 25.2 µM (active).
For `COc1ccc2c3c1O[C@H]1[C@H](O)CC[C@H]4[C@@H](C2)N(C)CC[C@@]341`, the Potency result in assay [1], in assay [2], in assay [3], in assay [4], in [9] and in [6] was “inactive” each time. Moreover, the Potency entry in assay [7] was “inactive”.
With `Nc1nc(N)nc(Cl)n1`, the Potency entry in assay [1], in assay [2], in [3], in assay [4], in [5] and in assay [6] was “inactive” in each case. For the same compound, the Potency result in [7] and in [8] was “inactive” in each case.
Consider `COC(=O)c1cc(Oc2ccc(Cl)cc2Cl)ccc1[N+](=O)[O-]`, for which the Potency entry in [1], in assay [2], in assay [3] and in assay [8] was “inactive” each time. Besides, the Potency in [4] was 22.4 µM (active); in assay [5] it was 7.1 µM (active); in assay [6], 15.9 µM (active); in assay [7], 17.4 µM (active).
In the case of `O=C(NC(=O)c1ccccc1Cl)Nc1ccc(OC(F)(F)F)cc1`, the Potency result in assay [1], in [2], in assay [3], in [4], in assay [9] and in assay [5] was “inactive” in each case. For the same compound, the Potency entry in [7] and in [8] was “inactive” throughout.
As to `CCO/N=C(\CC)C1=C(O)CC(c2c(C)cc(C)cc2C)CC1=O` (stereo not drawn), the Potency entry in [1], in assay [2], in assay [3], in assay [7] and in [8] was “inactive” throughout. Further, the Potency in assay [4] was 27.5 µM (active); in assay [9], 5.03 µM (active); in assay [5] it was 7.31 µM (active).
`O=[N+]([O-])c1ccc(CCl)cc1`: the Potency entry in assay [1], in [2], in assay [3], in assay [4], in assay [9] and in assay [5] was “inactive” throughout. The Potency result in assay [7] and in [8] was “inactive” throughout.
Take `NC1CCC(CC2CCC(N)CC2)CC1` (stereo not drawn): the Potency entry in assay [1], in [2], in assay [3], in assay [9], in assay [6] and in [7] was “inactive” in each case. In addition, the Potency in [4] is 35 µM (active); in [8], 11.1 µM (active).
As to `O=c1[nH]c2cc(Cl)ccc2n1C1CCNCC1`, the Potency entry in [1], in assay [2], in assay [3], in assay [9] and in assay [8] was “inactive” in each case. Besides, the Potency in assay [4] was 15.5 µM (active).
Regarding `[F][Sn]([c]1ccccc1)([c]1ccccc1)[c]1ccccc1`, the Potency entry in [1], in assay [2], in assay [3] and in assay [6] was “inactive” throughout. Moreover, the Potency in [4] is 2.83 µM (active); in assay [5], 2 µM (active); in assay [7], 3.09 µM (active).
Consider `CSC(C)(C)/C=N/O`, for which the Potency result in assay [1], in [2], in [3], in assay [4], in assay [5] and in [6] was “inactive” in each case. The Potency result in assay [7] and in [8] was “inactive” each time.
Turning to `CCC[CH2][Sn]([CH2]CCC)([CH2]CCC)[O][Sn]([CH2]CCC)([CH2]CCC)[CH2]CCC`, the activity change, negative = inhibition in assay [1] was -1.88% [at 10.5 µM]; in assay [2] it was 2.81% [at 10.5 µM]; in [3] it was 0.495% [at 10.5 µM]; in [6] it was -6.75% [at 10.5 µM]; in assay [8], -17.7% [at 10.5 µM]. The values for the Potency in assay [4], in assay [9] and in assay [7] were 0.155 µM (active), 0.981 µM (active) and 1.7 µM (active), respectively.
In the case of `CSC(=O)c1c(C(F)F)nc(C(F)(F)F)c(C(=O)SC)c1CC(C)C`, the Potency entry in assay [1], in assay [2], in [3] and in assay [4] was “inactive” in each case. Further, the Potency was 3.15 µM (active) in [9], 9.97 µM (active) in assay [5], 3.15 µM (active) in [6] and 6.29 µM (active) in [8].
As to `COc1c2c(cc3c1OCO3)CCN(C)C2`, the Potency entry in assay [1], in [2], in assay [3], in [9], in [5] and in assay [7] was “inactive” throughout. For the same compound, in [8], the Potency entry was “inactive”. Moreover, the Potency in assay [4] is 4.36 µM (active).
